Results published in PubChem BioAssay AID652054 (National Center for Advancing Translational Sciences (NCATS), 2013).
Screen size: about 360,000 compounds; about 9,100 (2.5%) were called active. Not shown: some 4% with an inconclusive outcome. No stated cut-off is given here; in the data, active means max response below about -50%; inconclusive means no clear call, values can overlap the other calls; inactive means above that. The full list was thinned out, with actives kept by preference.

What follows are compounds tested against D(3) dopamine receptor (Homo sapiens) (UniProt P35462) (assay: qHTS of D3 Dopamine Receptor Antagonist: qHTS). Conditions: D3R cells, DiscoveRx beta-arrestin luminescence, antagonist mode; hits give low values.
Summary of the method: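 Cells plated overnight at 1500 cells/well, then exposed to library compounds with dopamine controls for 90 minutes at 37 degrees C. DiscoveRx reagent added for 30–60 minutes at room temperature; luminescence read, quantitative HTS format.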
On the % scale 0 is the no-effect control and ±100 the full control effect.

D(3) dopamine receptor (Homo sapiens), sequence (P35462 whole entry, looked up): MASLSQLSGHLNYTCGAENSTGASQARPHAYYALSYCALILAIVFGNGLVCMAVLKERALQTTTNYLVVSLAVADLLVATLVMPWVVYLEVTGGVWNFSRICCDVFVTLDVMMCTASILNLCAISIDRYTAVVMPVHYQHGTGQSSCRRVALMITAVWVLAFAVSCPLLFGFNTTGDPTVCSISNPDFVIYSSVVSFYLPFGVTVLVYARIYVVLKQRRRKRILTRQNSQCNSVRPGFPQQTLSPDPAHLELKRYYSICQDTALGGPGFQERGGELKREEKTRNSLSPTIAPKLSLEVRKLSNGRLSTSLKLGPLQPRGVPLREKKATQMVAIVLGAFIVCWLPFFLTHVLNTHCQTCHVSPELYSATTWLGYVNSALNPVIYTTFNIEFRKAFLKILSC

Max response, negative = inhibition, inactive:
Cc1cc(C)n2c(Nc3c(C)cccc3C)c(CCc3ccccc3)nc2n1 18.8%
Cc1sc2ccccc2c1CNC[C@H]1O[C@@H](n2ccc(=O)[nH]c2=O)[C@H](O)[C@@H]1O 23.7%
Cc1ccc(S(=O)(=O)N2CC[C@H]3[C@@H](C2)C(=O)C[C@@H](c2ccccc2)N3S(=O)(=O)c2ccc(C)cc2)cc1 -19.4%
C[C@@H]1CN([C@H](C)CO)C(=O)CCCn2nncc2CO[C@@H]1CN(C)S(=O)(=O)c1cccc(C#N)c1 -18.1%
Brc1ccccc1CN1CCC(Cc2ccccc2)CC1 -26.3%
O=C(NCCCN1CCOCC1)c1cc(-c2ccc(Cl)cc2)on1 4.36%
CCCCCc1c(Cc2ccccc2)ncn1CCc1ccccc1OC -13.9%
COc1cccc(/C=C/C(=O)Nc2ccc3c(c2)OCCO3)c1 -6.81%
CCCNC(=O)C1(C)CCCN(Cc2c(C)nn(-c3ccccc3)c2C)C1 (stereo not drawn) 19.2%
N#CCCC(C#N)(c1cccnc1)N1CCOCC1 (stereo not drawn) -3.79%
O=C(CC[C@H]1O[C@@H](n2ccc(=O)[nH]c2=O)[C@H](O)[C@@H]1O)N[C@H](Cc1ccccc1)C(=O)NCc1ccco1 23.3%
CCN(CC)CCNC(=O)c1ccc(NC(=O)c2cc(-c3ccncc3)nc3ccccc23)cc1 -11%
CCCC(NS(=O)(=O)c1ccc(OC)cc1)C(=O)O (stereo not drawn) -4.83%
Cc1nccn1-c1ccc(NC(=O)[C@H]2O[C@@H](n3cnc4c(N)ncnc43)[C@H](O)[C@@H]2O)cc1 9.64%
CN(C)C(=O)c1cccc(-c2cnc3sc(NCc4ccc5c(c4)OCO5)nn23)c1 59.7%
Cc1cc(S(=O)(=O)Nc2ccc(C(=O)NCC(c3ccco3)N3CCCC3)cc2)ccc1F (stereo not drawn) 1.86%
O=C1C=C(c2ccc(Cl)cc2)C(=O)N1Nc1ccccc1 -22.9%
CC(=O)NCc1ccc(S(=O)(=O)NC2CCN(Cc3ccccc3)CC2)cc1 -11.1%
O=C1NC[C@H](CCCCN2CCN(CCc3ccccc3)C(=O)C2=O)N(CC2CCCCC2)C1=O 2.55%
CCc1nc2c(OCc3ccc(F)c(F)c3)cccn2c1N(C)C(=O)c1ccco1 15.7%
Cc1nc(C(F)(F)F)ccc1C(=O)N1CCC1(C)C(=O)NS(=O)(=O)c1ccc(F)cc1F (stereo not drawn) 19.8%
COc1ccc(S(=O)(=O)N2CCN(CC(=O)N3CCNC3=O)CC2)cc1OC 3.73%
Cc1cccc(NC(=O)c2cc(S(=O)(=O)N3CCC4(CC3)OCCO4)ccc2F)c1 -11.3%
COc1ccc(OCC(=O)N2CCN(C(=O)c3cccs3)CC2)cc1 5.1%
Cc1cn([C@H]2C[C@H](O)[C@@H](/C=C/C(=O)NCCCc3ccccc3)O2)c(=O)[nH]c1=O 0%
Cc1cccc(NC(=O)c2nc(S(=O)(=O)Cc3ccccc3)ncc2Cl)c1 -1.08%
O=C(Nc1ccc(Sc2ccc(Br)cc2)cc1)c1ccco1 17.2%
O=C(NCc1cccnc1)c1cc(C2CCCCN2C(=O)CCc2ccccc2)on1 (stereo not drawn) -10.2%
O=C(CNC(=O)c1ccc2ccccc2c1)Nc1ncccc1O 8.18%
COc1ccc(C(=O)NC2=NCCS2)c(OC)c1 5.28%
Cc1ccc(C(=O)NC2CC(C)(C)NC(C)(C)C2)c(C)c1 39.4%
Cc1ccc(S(=O)(=O)N2CCCCC2)cc1NC(=O)CCNC(=O)c1ccccc1Cl 25.5%
CCOC(=O)[C@]12CCCC=C1N(CCC1=CCCCC1)C(=O)[C@H](CC(=O)N1CCN(C(=O)c3ccco3)CC1)C2 0%
CCOC(=O)N1C(=O)C[C@](Sc2ccc(C)cc2)(C(=O)OC)[C@H]1c1ccccc1 28.6%
CC1=C(C(=O)Nc2cccc(C(=O)NCC(C)c3ccccc3)c2)SCCO1 (stereo not drawn) 104%
Cc1ccc(-c2nc3c(C)cc(Br)cn3c2Cc2ccccc2)cc1 -0.352%
COCCN1CCN(C(=O)c2cc(COc3ccc(F)cc3Cl)on2)CC1 -9.58%
CCN(CC)c1ccc([N+](=O)[O-])cc1C(=O)O 9.06%
CCCNC(=O)C1(C)CCCN(C(=O)c2oc3ccccc3c2C)C1 (stereo not drawn) -13.3%
CNc1cnc(-c2cc(OC)c(OC)c(OC)c2)cn1 1.16%
COCCNC(=O)C1(C)CCCN(Cc2cccc(F)c2)C1 (stereo not drawn) -6.58%
COC(=O)c1cc(OC)ccc1-c1ccc(OC)cc1 -8.91%
CN(Cc1ccccc1)C(=O)[C@@H]1CCCN1C(=O)[C@@H]1CCCN1C(=O)c1c(F)cccc1F -11.2%
COc1cccc(CNc2nc(NCc3cccs3)nc3ccsc23)c1 -28.6%
COc1cc(CC(=O)NCc2cccs2)cc(OC)c1OC -6.25%
OC[C@@H]1CN(Cc2ccc(F)cc2)C[C@H](n2cnc3c(NC4CCCC4)ncnc32)O1 4.42%
Cc1ccc(S(=O)(=O)C(C#N)c2nc3ccccc3nc2N2CCCC2)cc1C (stereo not drawn) 17.6%
Cc1ccc2nc(-c3ccccc3)c(CC3CCCCC3)n2c1 -9.93%
COc1ccc(OCCCC(=O)Oc2ccc(OC)cc2)cc1 12.3%
Cc1ccccc1NC(=O)Cc1nc(COC(=O)CNC(=O)c2ccc(Cl)cc2Cl)cs1 -6.28%
CC(C=Cc1ccccc1)=NNS(=O)(=O)c1ccc([N+](=O)[O-])cc1 -22%
Cc1ccc2c(c1)C1CN(C)CCC1N2C(=O)c1ccccc1NS(=O)(=O)c1ccc(F)cc1C (stereo not drawn) -23.3%
Cc1cc(OCCN2CCCC2)ccc1C(C)C 0%
Nc1[nH]c(C(=O)c2ccccc2)c(-c2ccncc2)c1C(=O)NCc1cccc2ccccc12 -9.51%
O=C(Nc1ccc(Cl)cc1)c1csc([C@H]2C[C@H](O)[C@@H](CO)O2)n1 0%
Fc1ccc(Cn2nnnc2C(c2cccs2)N2CCCCCC2)cc1 (stereo not drawn) 10.3%
O=C(Nc1ccc(N2CCOCC2)cc1)c1cccc2c(-c3ccc(F)c(F)c3)coc12 -14.5%
O=[N+]([O-])c1ccc(CN2CC(N3CCC(c4ccccc4)CC3)CS2(=O)=O)cc1 (stereo not drawn) -23.6%
CC(=O)Nc1cncc(-c2ccccc2CO)n1 10.6%
CC(NC(=S)Nc1ccccc1)C1COc2ccccc2O1 (stereo not drawn) 1.63%
COc1ccc(OC)c(NC(=O)CC(Cc2ccccc2OC)C(=O)O)c1 (stereo not drawn) 2.31%
Cc1ccc(S(=O)(=O)N[C@H](CO)C(C)C)cc1 -14.1%
COC(=O)C[C@@H]1C=C[C@@H](NC(=O)c2cccnc2)[C@@H](CO)O1 -2.19%
Brc1ccc2nc(-c3ccccc3)c(Cc3ccccc3)n2c1 23.1%
COCCN1C(=O)N[C@@H](CCc2ccccc2)[C@H](C(C)=O)[C@H]1C 2.91%
CCNC(=O)C1(C)CCCN1C(=O)c1ccc(N(C)C)cc1 (stereo not drawn) 6.44%
COc1cccc(-c2cc(NC(C)=O)c3ncc(-c4cccc(C(C)=O)c4)n3c2)c1 4.06%
O=C1[C@H]2[C@@H](c3ccc(Cl)cc3)N3C(=O)N(c4cccc(F)c4)C(=O)[C@@]3(Cc3ccccc3)[C@H]2C(=O)N1C1CCCCC1 -0.596%
CCNC(=O)C1(C)CCCN(Cc2noc(-c3ccccc3OC)n2)C1 (stereo not drawn) 23.6%

Max response, negative = inhibition, active:
O=c1ccc2c(-c3ccccc3S(=O)(=O)O)c3ccc(O)c(O)c3oc-2c1O -93.3%
Clc1ccc(CN2CCCCCC2)cc1Cl -62.3%
CC1CC2=C(CC1/C=N/NC(N)=S)C(C)(C)CCC2 (stereo not drawn) -76.3%
CC(C)N=C1CCCC1C(=S)SSC(=S)C1CCCC1=NC(C)C (stereo not drawn) -68.8%
O=C(/C=C/Sc1ncn[nH]1)c1ccc(Cl)cc1 -50.9%
O=C(NCCCN1CCN(c2ccccc2F)CC1)C1CCC(=O)N1C1CCCCC1 (stereo not drawn) -78%
Cc1c(C(=O)OC(C)C)sc(NC(=O)c2cccnc2)c1C#N -61.4%
OC(COc1ccccc1)CN1CCN(c2cccc(Cl)c2)CC1 (stereo not drawn) -51.8%
O=[N+]([O-])/C=C/c1ccc2c(ccn2Cc2ccccc2)c1 -54.4%
O=C(CCN1CCCCC1)N=Nc1c(O)[nH]c2ccccc12 -96.3%
O=C(CNC(=O)c1ccccc1)Oc1ccc([N+](=O)[O-])cc1 -54.6%
CCN(CC)CCCNC(=O)c1cc2c(=O)[nH]c3ccc(C)cc3c2s1 -89.2%
CCN1CCN(c2nc(Nc3cccc(F)c3)nc(N)c2[N+](=O)[O-])CC1 -76.5%
O=C(NC1CCN(Cc2ccccc2)CC1)c1ccccc1F -72.3%
FC(F)(F)C1CCCN(c2nsc3ccccc23)C1 (stereo not drawn) -81.7%
CCOC(=O)c1c(S(=O)(=O)Nc2ccc(CN3CCC(C)CC3)cc2)c(C)n(C)c1C -51%
O=C(Nc1ccc2c(c1)OCCO2)C(C1CC1)N1CCC(Cc2ccccc2)CC1 (stereo not drawn) -73.1%
Oc1ccc2ccccc2c1N=Nc1nccs1 -67.4%
Cc1ccc(CS(=O)(=O)c2ncc(Cl)c(C(=O)Nc3nnc(C)s3)n2)cc1 -73.5%
